# Assay results taken from PubChem BioAssay AID1347426 (Functional Genomics Laboratory (NCATS/FGL), 2020).
# Among all 31,000 sequences or so, about 1,400 (4.5%) were called active. The sample as a whole holds a higher share of actives than the screen did. Values without a mark were called inactive.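 The calls were made as follows: active = median seed-adjusted z-score above 1 or below -1; inactive = the rest.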
# Experiment: Novel Modifiers of Survival Motor Neuron (SMN) Protein: Gene Identification via Genome-wide siRNA Screen;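 also: luminescence tracks full-length SMN protein made from the SMN2 reporter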
# Details: HEK293T SMN2-luciferase reporter, siRNA knockdown, 72 h; actives lie on both sides
# Procedure, shortened: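 HEK293T cells stably carrying an SMN2 promoter/splicing cassette–luciferase reporter were reverse-transfected with 1 pmol siRNA per well (druggable-genome library, 3 siRNAs per gene) and grown 72 h at 37 °C. Luminescence, normalized to negative-control siRNA and log10-transformed, was scored as MAD.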
row,Sequence,median seed-adjusted z-score
1,AAAUCCCUUUGACACCUUUTT against DNAJB1,0.466
2,UGGUCGUUAUGGUCCUAUATT against FUSIP1,0.865
3,GAACUGUCCGAAUCUAAUUTT against CNTNAP1,0.176
4,GCAACCACCAAGAGUUUGATT against KCNS1,-0.167
5,GGAAGGAUCAAACUACAAATT against AATF,0.182
6,AGAGGCUGCGGUUCAAAGATT against PTP4A3,0.354
7,UCAUGAGCCUGAUAAGUGATT against PPP2R5D,0.848
8,GGAAGUUGUUCAACGAGAUTT against MLPH,-1.2 (active)
9,GCUUUUCCCGGUCAGAUCATT against KLF12,-0.0892
10,CAGUCAAUGUUGUUCAGUUTT against GARS,0.138
11,GAAAUACCCUAUUACCAAATT against MED26,-1.86 (active)
12,GCAAGGAGUAUAACAUGUATT against SKAP1,-0.00637
13,GCCUCUCAGAGAACUACGATT against LRRC33,-0.194
14,UCAGCUGUAUCGACCAGAATT against MYL7,-1.21 (active)
15,CCCAGAAGAUGACCACUCATT against PDXDC1,0.665
16,GUAACAACAUCAUCCUAGATT against HSPG2,0.478
17,GGAGUACCGGCUAACAAUATT against MORC4,0.13
18,GCAAGGCAGCUGUUCUGAATT against PGLS,0.188
19,CAACUUCCACUGUUUCCGATT against RRAGC,-0.557
20,UGAACUUGAUGAAGGAGAATT against S100A7L2,0.283
21,GGAUUCAUGAGUCUAUAUATT against SLC25A27,0.0916
22,GCCGCCAAGUAAAGCCUUATT against HSPB1,0.693

row,Sequence,median seed-adjusted z-score
1,AGGUGUUCAUCGGCGUAAATT against GRHL3,-0.0434
2,GUUUCGAGAUUGUUGCUAUTT against CCNL1,-1.26 (active)
3,CUAUGCCCGUGGUCACUAUTT against TUBA4A,-0.594
4,CAAAGUAUCGGGUCAUCUATT against DMRTA1,-0.162
5,CGAUAUGAUUGGCCAGAGATT against GIPC3,-0.27
6,GGGAAUAUCUCUUCCGACATT against ACTL7A,1.1 (active)
7,GACCCAUUGCUGUCCAACATT against EMID1,0.979
8,CCAUCUAGCUUAUCGAUAUTT against DYRK3,0.358
9,GAACUUCUACUUUAACAAATT against HS3ST1,1.21 (active)
10,GCAUCGGCAUCUUCACGCUTT against FZD5,-0.129
11,GGAACAUUCCUGUGCAACATT against MTMR3,0.281
12,GGCCUACUGUGGAAUUGGATT against TTC3,-1.17 (active)
13,CUACUUAAGUGUGAUAAUATT against OCLN,0.232
14,GCUGCGAAAGGAUCUCAAATT against UBE3B,0.0972
15,AGCCUGUAGCUUAAACUUATT against KCTD12,0.431
16,CUACCGGGCUGACCUCAAATT against GPR153,-1.08 (active)
17,GAAUCACUCUUUGACAACATT against SLC2A13,-0.0451
18,GCAAGGUUUAAUGAACAAATT against GTF2E1,1.76 (active)
19,GAAAUGUACCCUCCAGAAATT against CCNB1,0.163
20,GCUAUACGGUUGACAACGATT against ISLR,0.00807
21,CAUUGCAAGUUGUUCUUGATT against GJA4,-0.18
22,GGGCAACUCUUCAUCUACATT against SLC5A10,0.669

row,Sequence,median seed-adjusted z-score
1,GCCUAUUCAUCGGAAGGUATT against SENP2,0
2,CAAGCUACGUAGAGAUCUATT against KIFC1,0.0417
3,GUUAAUCACAUACACCAAATT against GPR22,0.705
4,GGUUGCUACGGGAACAAUATT against ARSD,-0.447
5,CUGAUGAUCUACUCAUAUATT against TEKT1,0.222
6,CGACCGCACCUGGAAUGAATT against PLA2G4D,-0.233
7,GCCUCAUCGUUCUGCAGAATT against ZNF628,-0.121
8,CGUCCUAAUCUCAAUCUUATT against CD200,-0.0135
9,CAAGGGCACAGGCACAAAATT against SBK1,0.0587
10,CGCUUACAAGGUCAACAUUTT against S1PR3,-0.0931
11,GCCUCUAAGAGCUGAGAGATT against PRSS33,-0.588
12,GGAGCUCAUUUGACAUGUATT against KIR2DL5B,1.72 (active)
13,CAAACCGAAUAGAAACUUUTT against PSMC1,-2.23 (active)
14,GAAGAAACCUUGACAAAAATT against KHDRBS3,0.0681
15,GGGUUGGUUUGGGCCUGAATT against SOX12,0.478
16,GGGACACGCUAAAAGGAGATT against GNB4,0.015
17,AGAUCUACCCAGACCCGGATT against TRAF4,-1.16 (active)
18,GGCCUACAGCAACAAUGGATT against PCDH24,0.345
19,GCAAAACAGCGGCAGAACATT against ATP8B2,-0.268
20,AGACAAAGAUUGAUAAACATT against SLC24A3,0.0177
21,CGGCUAGAAGAGGAACAGATT against LSG1,1.31 (active)
22,GGAUCAUACUAGAAGACUATT against TREM1,0

row,Sequence,median seed-adjusted z-score
1,CGGUAUCUAUGACACUGCATT against SLC25A5,-0.0501
2,GGACAGAUCUGCAAAGAGATT against CETP,0
3,CAGUCUACAGCUUCAACAATT against ZNF207,-3.1 (active)
4,AAUAUUUGCUGUUCGUCAATT against MOCS2,0.0327
5,GGAUCUGACAGUUCCAGAATT against CLDN20,-0.00173
6,ACCUUGGUGUUGGACCUCATT against RNF26,0.359
7,GGACCGUCUACUCAUCCAATT against IL8RB,-0.387
8,AACCUAUGCGUAUCCAGUATT against SNRPA,-2.09 (active)
9,GGUCAUGCAGAUUAUGUUATT against TUFM,1.07 (active)
10,GAGUUUCUGUCCAAACUGATT against IL17RA,-1.29 (active)
11,GGAUCGACCCAACCUAUGUTT against XYLT2,0.148
12,AGACAAUUUGUAACUAGAATT against NEUROD2,-0.103
13,GAGGGACUAUUUCACGAAATT against PARD3B,0.306
14,GGGCGAUGUCCAUCCACAATT against PIF1,-0.0455
15,GCACUUAUAUGACAGCGAATT against SIM1,-0.0177
16,CAGUUGCAACUCUUCGUGATT against ALB,-0.153
17,GCAUAUUAAGGAGACCUAUTT against HSD17B6,0.573
18,GCGAGGGCCUUUUUGAGUATT against CRYAA,-1.03 (active)
19,GGAGUACCAUAGAUACAGATT against PPIG,-0.0192
20,GUGCUUCAGUAGGUAUGUATT against ASNS,-1.1 (active)
21,GACCGACUCAGAUAUCAUUTT against SNRPA,-2.09 (active)
22,GAGAUUCAUCGGUUCAAUATT against WRNIP1,0.00972

row,Sequence,median seed-adjusted z-score
1,GCACUCUUCUCAUUCACGATT against ATP1B3,-0.225
2,GGACAGCUAUGACUCGGAUTT against DOC2A,0.299
3,CAUUCGCCGUUACCUGCCATT against POLR2F,-3.52 (active)
4,CUUCAUAUCUCUUUACGUATT against PIGW,-0.242
5,GCAAGACCUUUGACUACAATT against SSRP1,-0.31
6,UGAGAUCGCUGUCAUGUUATT against PSMD10,0.265
7,GCAUUGGUAAAAUUGCUAATT against AVIL,-0.127
8,GCUCAUUCCAGGUCAAUCATT against MLL3,-0.248
9,CUGUUUGGUUUAUUCGAUUTT against ZW10,0.199
10,GGAUGUAAGCCUGACCAUATT against ZNF784,0.291
11,UGCGCAACCUUAAGAACAATT against PRAF2,-0.326
12,CCAAAAGAAUAUCCGCUAATT against NLK,0.256
13,GGGACAUCCUUUCCGGAAATT against NDUFS3,-0.54
14,GCCCAGAAGUUUAGGGAAATT against TAP1,-0.506
15,ACAUGUUCCUCACCUUAAATT against SLC6A1,-0.122
16,GGAGAUACUCCGAACCUCATT against TEX13A,-1.22 (active)
17,CGCUGUUCAAUGAACUAUATT against GBA2,0.143
18,CAAGCUCUUUGGUCAAGAATT against SNX4,-0.144
19,GCUCAAUGCAGGUAUUCAATT against KLF8,0.0976
20,GCAAAACCCUGGAAGGAUATT against KCTD11,0.374
